# EWS-Fli inh: blocks EWS/Fli oncoprotein-driven transcription. AID 651661. A673 NR0B1-luciferase reporter, viability-normalised. inhibition, % at 12.6 µM. 0.67% of 350,000 active;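 active = mean inhibition of at least 50% after viability correction, with every replicate also passing that limit; inconclusive = mean reaches 50% but only one of two replicates passes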;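 also: firefly luciferase signal divided by Alamar Blue viability fluorescence both relative to DMSO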
# TROY NFkB inh: TROY signaling inhibition. Q293 LMP1-TROYcd NF-kB luciferase reporter, 4 h. inhibition, % at 10 µM. 0.98% of 360,000 active. AID 1347056;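 active = compounds whose plate-normalised and pattern-corrected inhibition of the luciferase reporter signal at the single screening dose is 50% or more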
# TWEAK-Fn14 inh: blocks TWEAK-Fn14 interaction in a reporter cell assay; inhibition, % at 10 µM; TWEAK-stimulated Fn14 reporter cells, luciferase luminescence, 8 h; 2% of 360,000 active; in the data active = inhibition above about 50%
# EBV LMP1 NFkB: inhibitors of Epstein-Barr LMP1-induced NF-kappaB reporter; LMP1-induced NF-kappaB luciferase reporter cells, luminescence; inhibition, % at 12.5 µM; AID 504558; 0.69% of 350,000 active; in the data active = inhibition above about 41%; inconclusive = no clear call, values can overlap the other calls;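 also: 0% = neutral control wells and 100% = reference inhibitor control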
# LGR2 antag: blocks bursicon-induced cAMP signaling via Drosophila LGR2; AID 720647; inhibition, % at 9.99 µM; 0.35% of 380,000 active; HEK293 LGR2, CRE-luciferase, bursicon-stimulated, 4 h;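 active = drop in luminescence signal, shown as inhibition above about 50% in the replicate tests, limit read from the data, passing the limit was not always enough; inconclusive = probably only some replicates passing the limit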;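 also: agonist challenge used bursicon conditioned medium at about half maximal strength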
# PAX8 inh HTS: lowers PAX8-driven luciferase in RMG-I cells. inhibition, % at 12.6 µM. RMG-I TPO-luciferase reporter, SteadyGlo, 24 h. 1.2% of 360,000 active;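 active = mean replicate inhibition at least 60% with every replicate also reaching 60%; inconclusive = only one of the two criteria is met; inactive = mean below 60% and not all replicates reaching 60%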;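 also: luciferase light reporting Pax8 driven TPO promoter activity; plate controls were median of neutral control wells for no effect and mitoxantrone controls for full effect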
# * = called active by the depositor; ? = inconclusive; . = no result given. Hits are enriched below; roughly 3.1% of the tested compounds scored in any of these assays.
SMILES,EWS-Fli inh,TROY NFkB inh,TWEAK-Fn14 inh,EBV LMP1 NFkB,LGR2 antag,PAX8 inh HTS
C[C@@H]1CCCCO[C@H](CN(C)S(=O)(=O)c2ccc(Cl)cc2)[C@H](C)CN([C@@H](C)CO)C(=O)c2cc(NC(=O)C3CCCCC3)ccc2O1,3,.,.,.,9,8
O=C(CCCn1c(=S)[nH]c2ccsc2c1=O)Nc1ccc2c(c1)OCCO2,40,82*,89*,25,4,-17
CC1CN(S(=O)(=O)c2ccc(C(=O)Nc3nncs3)cc2)CC(C)O1 (stereo not drawn),9,1,2,5,9,-10
CC(C)C#Cc1ccc2c(c1)O[C@@H](CN(C)S(=O)(=O)c1cn(C)cn1)[C@H](C)CN([C@@H](C)CO)S2(=O)=O,8,.,.,.,12,-36
Cn1c(=O)n(CCc2ccccc2)c(=O)c2c1nc1n2CCCN1Cc1ccccc1,.,29,52*,1,16,.
c1ccc(-n2nnnc2Sc2ncnc3sc4c(c23)CCCC4)cc1,.,73*,100*,-10,66*,22
C/C=C/c1ccc2c(c1)O[C@H](CN(C)C(=O)NC(C)C)[C@H](C)CN([C@H](C)CO)S2(=O)=O,-16,.,.,.,15,.
CN(C)S(=O)(=O)c1cccc(N=C2NN=C(c3ccccc3)CS2)c1,18,.,.,.,11,73*
Cc1ccc(C(=O)CSc2nnc3c4ccccc4nc(Cc4ccccc4)n23)cc1,-1,65*,26,9,8,-3
O=C(Nc1ccc(F)cc1)Nc1ccc2c(c1)[C@H]1C[C@H](CC(=O)N3CCCCC3)O[C@@H](CO)[C@H]1O2,1,.,.,.,-2,7
O=C(NNC(=S)Nc1ccc(Cl)c(Cl)c1)c1ccccn1,27,-12,-14,62*,4,57
C[C@@H]1CN([C@H](C)CO)C(=O)c2cc(C#CCC3CCCC3)cnc2O[C@H]1CN(C)C(=O)CN(C)C,22,.,.,.,-5,-14
Cc1cccc(C)c1NC(=O)CN(C)CC(=O)Nc1ccccc1Oc1ccccc1,2,1,52*,63*,-6,7
COc1ccc(CCN2C(=O)c3ccccc3C2c2nnnn2-c2ccc3c(c2)OCCO3)cc1OC (stereo not drawn),9,-12,11,.,-9,-15
Cc1ccc(S(=O)(=O)CCC(=O)Nc2cc(C)on2)cc1,1,-16,27,-1,10,6
Cc1ccc2nc(NC(=O)CCCc3nc4ccccc4s3)sc2c1,.,36,-7,-17,-5,.
Cc1ccc(S(=O)(=O)N(C)c2ccc(OCC(=O)Nc3nc4c(ccc5ccccc54)s3)cc2)cc1,.,6,-7,8,-7,-27
CC(=O)/C(=C/c1ccccc1)C(=O)Nc1ccccc1C,3,6,80*,4,17,18
Fc1ccc(F)c(C2=NNC(=Nc3ccccc3F)SC2)c1,28,-36,15,-130,8,10
O=C(NC1CCCCC1)C(c1ccc(F)cc1)N(Cc1ccco1)C(=O)CN1C(=O)c2ccccc2S1(=O)=O (stereo not drawn),7,3,-9,-9,23,102*
COCCn1c(C)cc(C(=O)COC(=O)c2ccc3ncsc3c2)c1C,.,-9,0,-14,.,-130
C[C@@H]1CCCCO[C@@H](CN(C)Cc2ccc(C(F)(F)F)cc2)[C@@H](C)CN([C@H](C)CO)C(=O)c2cc(NS(=O)(=O)c3ccccc3)ccc2O1,-15,.,.,.,6,16
Cc1ccc(N2CC(C(=O)Nc3ccc4c(c3)OCCO4)CC2=O)cc1 (stereo not drawn),3,50,59*,-3,-1,.
COc1ccc(S(=O)(=O)N(C)C[C@H]2Oc3ccc(NC(=O)c4ccncc4)cc3CC(=O)N([C@H](C)CO)C[C@H]2C)cc1,-3,.,.,.,-5,.
C[C@@H]1CN([C@H](C)CO)C(=O)c2cc(NC(=O)Nc3ccc4c(c3)OCO4)ccc2O[C@@H]1CN(C)C(=O)NC1CCCCC1,-16,.,.,.,4,.
SMILES,EWS-Fli inh,TROY NFkB inh,TWEAK-Fn14 inh,EBV LMP1 NFkB,LGR2 antag,PAX8 inh HTS
COCC(=O)N1C[C@H](C)[C@H](OC)CN(C)C(=O)c2cc(NC(=O)NC(C)C)ccc2OC[C@@H]1C,-8,.,.,.,8,1
O=C(COc1cccc(NC(=O)c2cccc([N+](=O)[O-])c2)c1)c1ccc(Br)cc1,.,39,71*,2,.,.
Cc1ccc2oc(-c3ccco3)nc2c1,.,-30,13,-24,.,.
COc1ccc(Nc2nc(N3CCCCC3)c3ccccc3n2)cc1,.,18,35,11,.,.
CC(C)COc1ccc(C(=O)N(Cc2ccco2)C2CCS(=O)(=O)C2)cc1 (stereo not drawn),.,.,73*,2,.,.
O=C(C[C@H]1C[C@H]2c3cc(NC(=O)Nc4ccccc4)ccc3O[C@H]2[C@@H](CO)O1)NCc1ccccn1,-2,.,.,.,6,0
C[C@@H]1CN([C@@H](C)CO)C(=O)c2cc(NS(=O)(=O)c3ccc(Cl)cc3)ccc2O[C@@H](C)CCCCO[C@@H]1CN(C)C(=O)Nc1ccc(F)cc1,-5,.,.,.,-3,5
CC(=O)NC(c1cccc([N+](=O)[O-])c1)c1ccc2cccnc2c1O (stereo not drawn),36,11,29,62*,45,59
CCCCC(=O)NC(c1ccco1)c1cc(Cl)c2cccnc2c1O (stereo not drawn),47,21,26,31,30,54
Cc1ccccc1C(=O)O/N=C(\N)c1ccncc1,-39,-61,-17,56*,.,-130
C[C@@H]1CN([C@H](C)CO)S(=O)(=O)c2ccc(C#Cc3ccncc3)cc2O[C@H]1CN(C)S(=O)(=O)c1ccc(F)cc1,?,.,.,.,9,.
COc1ccc(-c2cc(C(F)(F)F)nc(SCC(=O)N3CCOCC3)n2)cc1OC,.,-13,-18,-8,-15,.
Cc1ccc(S(=O)(=O)c2nc(S(=O)(=O)c3ccccc3)sc2N2CCN(C)CC2)cc1,10,-11,33,-8,14,88*
O=C(NC1CCCC1)N1CCCCN2[C@H](C1)[C@@H](c1ccc(-c3cccnc3)cc1)[C@@H]2CO,2,.,.,.,-7,3
COc1ccc(C#Cc2ccc([C@@H]3[C@H](CO)N4CCCCN(C(=O)Nc5ccccc5)C[C@@H]34)cc2)cc1,70*,.,.,.,-13,54
CC1=C(CC(=O)O)c2cc(F)ccc2C1=Cc1ccc(S(C)(=O)=O)cc1,-1,0,-3,83*,1,2
CC(C)[C@@H]1CC[C@@H](C)C[C@H]1OC(=O)C[n+]1cc(-c2ccc(Cl)cc2)n2c1CCCCC2,31,50,64*,30,.,113*
Cc1cccc(CSc2cccc3cccnc23)c1,.,-78,103*,-14,.,.
CC(C)CCCC(C)CCOC(=O)CN1CCCC1 (stereo not drawn),-8,-6,68*,-5,-2,2
C[C@H](CO)N1C[C@H](C)[C@H](CN(C)Cc2ccc3c(c2)OCO3)Oc2ccc(NC(=O)c3ccncc3)cc2C1=O,1,.,.,.,3,-8
CO[C@H]1CN(C)C(=O)c2cc(NC(=O)Nc3cccc(F)c3)ccc2OC[C@H](C)N(C(C)=O)C[C@@H]1C,-1,.,.,.,2,.
C[C@@H]1CCCCO[C@@H](CN(C)Cc2ccc3c(c2)OCO3)[C@H](C)CN([C@@H](C)CO)C(=O)c2cc(NC(=O)CCC(F)(F)F)ccc2O1,-4,.,.,.,-19,13
CCSc1nnc(NC(=O)c2cccc(OCc3c(C)noc3C)c2)s1,.,-3,8,-8,.,.
